Assay in all cases: NCI-60 one-dose screen, 48 h (100 = growth as untreated, 0 = no growth, -100 = all killed)
Settings in all cases: 10 µM unless noted

Experiment [1] relates to NCI-H23 lung.
Experiment [2] has as its system NCI-H226 lung.
Experiment [3] deals with NCI-H322M lung.
The subject of experiment [4] is HOP-62 NSCLC.
In experiment [5] the test system is NCI-H460 lung.
Experiment [6] has as its system HOP-92 NSCLC.
For experiment [7], the system named is NCI-H522 lung.
In experiment [8] the test system is A549/ATCC NSCLC.
Experiment [9] concerns 786-0 renal.
Experiment [10] relates to COLO 205 colon.
Experiment [11] relates to DU-145 prostate.
Experiment [12] has as its system K-562 leukemia.
The subject of experiment [13] is MALME-3M melanoma.
Experiment [14] deals with MDA-MB-231 breast.
Experiment [15] has as its system RXF 393 renal.
In experiment [16] the test system is SF-268 CNS.
Experiment [17] has as its system SF-295 CNS.
The test system of experiment [18] is SF-539 CNS.
Experiment [19] has as its system UACC-257 melanoma.
Experiment [20] relates to M14 melanoma.

The record followed here is PubChem BioAssay (NCI).

The panel holds about 83,000 compounds, 20% with a hit somewhere; the sample as a whole holds those more often.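 Method: cells in 96-well plates; compound added at one concentration; 48 h incubation; percent growth measured; values under 10 scored active.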 Values without a mark were called inactive. Calls of active or inactive are those of the source.

Take `CC(C)c1ccc2c(c1)CC[C@H]1[C@](C)(C(=O)OCC#CCN3CCCC3)CCC[C@]21C`: the growth is 61.3% in [1]; 81.8% in [2]; 93.8% in experiment [3]; 94.1% in [4]; 96.9% in experiment [5]; 65.2% in experiment [6]. Further, the growth in experiment [7] was 85.8%; in experiment [8], 75%; in experiment [9], 84.1%; in [10], 44.7%; in [11], 89.3%; in experiment [12], 39.8%. The growth is 70.8% in [13]; 100% in [14]; 74% in experiment [15]; 89.1% in [16]; 97.5% in [17]; 77.8% in [18]. Also, the growth in experiment [19] and in experiment [20] was 82.4% each time.

On to `OC1(c2ccccc2)c2ccccc2N(c2ccccc2)c2ccc(Cl)cc21` (centres undefined), for which the growth is -49.4% (active) in [1]; -80.7% (active) in [2]; -90.3% (active) in [3]; -91.7% (active) in experiment [4]; -48.4% (active) in [5]; -76.8% (active) in experiment [6]. Also, the growth was -86.8% (active) in experiment [7]; -12.5% (active) in experiment [8]; -94.6% (active) in experiment [9]; -85.7% (active) in experiment [10]; -90.6% (active) in experiment [11]; -11.4% (active) in experiment [12]. The growth was -93.1% (active) in experiment [13]; -77% (active) in [14]; -83% (active) in experiment [15]; -72.4% (active) in experiment [16]; -57.6% (active) in experiment [17]; -82.6% (active) in experiment [18]. Moreover, the growth in [19] was -58.8% (active).

For `C=C(C)[C@@H]1CC[C@]2(COC3CCCCO3)CC[C@]3(C)[C@H](CC[C@@H]4[C@@]5(C)C=C(C=O)C(=O)C(C)(C)[C@@H]5CC[C@]43C)[C@@H]12` (some centres undefined), the growth in [1] was -58.9% (active); in [2], 1.68% (active); in [3] it was 8.97% (active); in [4], -68% (active); in experiment [5] it was -47.2% (active); in [6] it was -91.6% (active). The growth in experiment [7] is -75% (active); in experiment [8], -63.5% (active); in experiment [9] it was -86.2% (active); in experiment [10], -32% (active); in experiment [11], -94.3% (active); in experiment [12], -24.9% (active). Further, the growth in experiment [13] is -75.4% (active); in experiment [14], -37.7% (active); in [15] it was -85.7% (active); in experiment [16], -67.1% (active); in experiment [17] it was -95.5% (active); in experiment [18] it was -74.3% (active). Moreover, in experiment [19], the growth was -28.5% (active).

As to `N=C(N)c1ccc(OCCSCCOc2ccc(C(=N)N)cc2)cc1`, the growth in experiment [1] was 36.2%; in experiment [2] it was 58.8%; in experiment [3] it was 78.3%; in experiment [4], 72.5%; in experiment [5], 27.1%; in [6], 79.2%. The growth in experiment [7] was 48.5%; in experiment [8] it was 57.4%; in experiment [9], 80.2%; in experiment [10] it was 79.5%; in experiment [11] it was 71.7%; in experiment [12], 54.3%. Moreover, the growth is 52.2% in experiment [13]; 82.1% in experiment [14]; 105% in experiment [15]; 74.2% in experiment [16]; -33.5% (active) in [17]; 76.5% in experiment [18]. Further, the growth in experiment [19] is 76.2%.

As to `Cc1cccc(-c2nc(C(C)C)sc2-c2ccnc(NCCCNS(=O)(=O)c3ccc(Cl)cc3)c2)c1`, the growth in [1] is 84.9%; in experiment [2] it was 81.4%; in [3], 95.1%; in experiment [4], 91.6%; in [5], 70.1%; in experiment [6], 83.1%. Besides, the growth in experiment [7] was 55.4%; in experiment [8] it was 74.8%; in [9] it was 76.3%; in [10], 60.8%; in experiment [11], 78.2%; in experiment [12], 30.5%. For the same compound, the growth in experiment [13] was 99.9%; in [14] it was 76.5%; in experiment [15], 103%; in experiment [16] it was 67.4%; in experiment [17], 80.7%; in experiment [18] it was 84.2%. For the same compound, the results for the growth in experiment [19] and in [20] were 113% and 82.2%, respectively.

`COC(=O)c1c(C)nc(C)c2c1C(=O)C=C(NCc1ccccc1)C2=O`: the growth in [1] was 72%; in experiment [2] it was 93.9%; in [3] it was 92.5%; in experiment [4], 91.2%; in experiment [5] it was 67.1%; in experiment [6] it was 117%. Besides, the growth in [7] was 78.8%; in experiment [8], 103%; in experiment [9] it was 84.7%; in [10], 78.5%; in experiment [11], 95.8%; in experiment [12] it was 69.1%. Also, the growth in [13] is -1.94% (active); in [14], 70.3%; in [15] it was 94.5%; in experiment [16], 78.8%; in experiment [17] it was 87.2%; in experiment [18] it was 96.9%. In addition, the growth in experiment [19] was 104%.

Take `COc1cc2ncnc(Nc3ccc(S(=O)(=O)Nc4nccs4)cc3)c2cc1OCCCN1CCCC1`: the growth in experiment [1] was 99.8%; in [2], 105%; in experiment [3] it was 103%; in experiment [4], 103%; in experiment [5], 107%; in experiment [6], 119%. For the same compound, the growth was 94.1% in [7]; 102% in experiment [8]; 105% in experiment [9]; 113% in experiment [10]; 105% in [11]; 84.2% in experiment [12]. Moreover, the growth was 101% in [13]; 104% in [14]; 99% in [15]; 99.2% in experiment [16]; 106% in [17]; 101% in experiment [18]. Moreover, in [19], the growth was 99.6%.

Consider `COc1cc(C=Nc2oc(-c3ccccc3)c(-c3ccccc3)c2C#N)cc(CN2CCCC2)c1O`, for which the growth was 94.8% in experiment [1]; 93.7% in [2]; 103% in experiment [3]; 94% in experiment [4]; 102% in [5]; 85.6% in experiment [6]. Further, the growth was 85.8% in experiment [7]; 94.4% in experiment [8]; 99.3% in [9]; 114% in experiment [10]; 108% in experiment [11]; 94.4% in [12]. Besides, the growth was 117% in [13]; 95.7% in experiment [14]; 111% in [15]; 96.4% in experiment [16]; 98.5% in experiment [17]; 95.1% in experiment [18]. For the same compound, in [19], the growth was 107%.
